Binding signal data for one sequence are collected here from patent US20210230599, “STEM-LOOP COMPOSITIONS AND METHODS FOR INHIBITING INTERLEUKIN-8” (VITRISA THERAPEUTICS, INC., published 2021).

The test concerns the target Interleukin-8 (IL8, CXCL8), C-terminal His-tagged (Homo sapiens, UniProt P10145 SEQ:1-72). The test can be described thus: competition; competition TR-FRET; L1 deleted, described as complete loss. The settings on record: tags: C-terminal 6xHis (Sino Biological); ssRNA; 2'-F G, 2'-OMe A/C/U, 5' C6NH2, 3' idT. The protocol:
To better understand the sequence requirements and to confirm the stem structures of members of the Aptamer 3 family as determined from sequence covariation analysis from both the primary and secondary (degenerate) selections, a series of variants which included mutations and deletions to the predicted stems were synthesized and screened (Table 24). Activity of each of these variants were tested using a time resolved competition TR-FRET assay in which the labeled parent Aptamer 3 was competed with increasing concentrations of unlabeled variants for binding to IL8 (FIG. 14). Briefly, 2-fold dilutions of thermally equilibrated aptamers were made in TR-FRET Buffer (50 mM MOPS, pH 7.4, 125 mM NaCl, 5 mM KCl, 50 μM CHAPS, 0.1 mg/mL BSA, 1 mM CaCl₂, and 1 mM MgCl₂). 5 μL of aptamer or control solution was added to 5 μl mix of 10 nM C-terminal His-tagged-IL8, 60 nM ALEXA FLUOR® 647-labeled Aptamer, and 5 nM anti-His-Eu (Perkin Elmer) in a black wall low volume 384 well plate (Greiner). […] The plate was read on a Biotek CYTATION™ 5 plate reader. […]
To confirm the importance of this residue, molecules were made and tested in which either loop L1 was deleted entirely (Aptamer 40) or was mutated to 5′-U-3′(Aptamer 41). In both cases, there was a complete loss of activity (>10-fold) as determined by competition TR-FRET assay (Table 25 and FIG. 15).
On to GAUGCGGUAGAUUACGGGUAGAGUGACCGCAUC, for which the binding signal was more than 10 fold worse than Aptamer 3.
